Among the data in PubChem BioAssay (NCATS) are Potency values, retold here.

SMILES strings stand for the structures. Records with an inconclusive call do not appear. Activity calls are given as the source filed them. Calls come from the whole dose curve; as a rule, active = well fitted inhibition curve with a large enough effect; inconclusive = small, poorly fitted or top-dose-only effect; inactive = flat fitted curve, though single readings scatter.

Assay [1] deals with Luciferin 4-monooxygenase (Photinus pyralis) (UniProt P08659). The assay is described as follows: Biochemical firefly luciferase enzyme assay for NPC (AID 624030).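 Note: purified P. pyralis luciferase at 10 nM with luciferin and ATP substrate; nearly all actives have a fitted effect of over 70% in size.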 A digest of the protocol:
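Purified P. pyralis luciferase at 10 nM in 50 mM Tris Acetate (final), luminescence read within 5 minutes of enzyme addition to compounds. Activity normalised to PTC124 versus DMSO; concentration-response curves classed by r2, magnitude and activity.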

In assay [2] the test system is CP266. The experiment in a line: qHTS profiling for inhibitors of Plasmodium falciparum proliferation (AID 504749). Note: nearly all actives have a fitted effect of over 60% in size. Note: potency is the fitted concentration of half-maximal effect. Particulars: P. falciparum in erythrocytes, SYBR Green DNA, 72 h; series mostly up to 28.7 µM. A digest of the protocol:
(§1)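 P. falciparum-infected erythrocytes (0.3% parasitemia, 2.5% hematocrit) incubated with compound 72 h at 37 C, 5% CO2. Parasite DNA detected by SYBR Green after lysis, overnight at room temperature; normalised to 0.29 uM artemisinin and DMSO.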

Assay [3] has as its system CP268. Described as above. Particulars: P. falciparum in erythrocytes, SYBR Green DNA, 72 h; series mostly up to 28.7 µM. The essentials: as §1
In assay [4] the test system is CP269. The assay is described as above. Particulars: P. falciparum in erythrocytes, SYBR Green DNA, 72 h; series mostly up to 28.7 µM. A digest of the protocol: as §1
Assay [5] concerns CP305. The assay is described as above. Particulars: P. falciparum in erythrocytes, SYBR Green DNA, 72 h; series mostly up to 28.7 µM. The essentials:
as §1

Assay [6] has as its system CP325. Described as above. Particulars: P. falciparum in erythrocytes, SYBR Green DNA, 72 h; series mostly up to 28.7 µM. The essentials:
as §1

Assay [7] concerns CP329. Described as above. Particulars: P. falciparum in erythrocytes, SYBR Green DNA, 72 h; series mostly up to 28.7 µM. A digest of the protocol: as §1
Assay [8] deals with CP335. Described as above. Particulars: P. falciparum in erythrocytes, SYBR Green DNA, 72 h; series mostly up to 28.7 µM. A digest of the protocol: as §1
The test system of assay [9] is DIV14. The description is as above. Particulars: P. falciparum in erythrocytes, SYBR Green DNA, 72 h; series mostly up to 28.7 µM. The essentials:
as §1

Assay [10] concerns ECU. The assay is described as above. Particulars: P. falciparum in erythrocytes, SYBR Green DNA, 72 h; series mostly up to 28.7 µM. A digest of the protocol: as §1
Assay [11] deals with GB4. The description is as above. Particulars: P. falciparum in erythrocytes, SYBR Green DNA, 72 h; series mostly up to 28.7 µM. The essentials:
as §1

For assay [12], the system named is JCK. The description is as above. Particulars: P. falciparum in erythrocytes, SYBR Green DNA, 72 h; series mostly up to 28.7 µM. The essentials: as §1
For assay [13], the system named is P93_24. Described as above. Particulars: P. falciparum in erythrocytes, SYBR Green DNA, 72 h; series mostly up to 28.7 µM. The essentials:
as §1

Assay [14] has as its system PAD. The description is as above. Particulars: P. falciparum in erythrocytes, SYBR Green DNA, 72 h; series mostly up to 28.7 µM. A digest of the protocol:
as §1

For assay [15], the system named is PC15. The description is as above. Particulars: P. falciparum in erythrocytes, SYBR Green DNA, 72 h; series mostly up to 28.7 µM. The essentials: as §1
Assay [16] relates to PC49. The description is as above. Particulars: P. falciparum in erythrocytes, SYBR Green DNA, 72 h; series mostly up to 28.7 µM. The essentials:
as §1

The subject of assay [17] is TAB109. The description is as above. Particulars: P. falciparum in erythrocytes, SYBR Green DNA, 72 h; series mostly up to 28.7 µM. A digest of the protocol:
as §1

For assay [18], the system named is TAB113. The assay is described as above. Particulars: P. falciparum in erythrocytes, SYBR Green DNA, 72 h; series mostly up to 28.7 µM. The essentials: as §1
Assay [19] concerns CP297. Described as above. Particulars: P. falciparum in erythrocytes, SYBR Green DNA, 72 h; series mostly up to 28.7 µM. The essentials:
as §1

Assay [20] deals with PC26. Described as above. Particulars: P. falciparum in erythrocytes, SYBR Green DNA, 72 h; series mostly up to 28.7 µM. The essentials:
as §1

Sequence of Luciferin 4-monooxygenase (Photinus pyralis) (P08659 whole entry, looked up): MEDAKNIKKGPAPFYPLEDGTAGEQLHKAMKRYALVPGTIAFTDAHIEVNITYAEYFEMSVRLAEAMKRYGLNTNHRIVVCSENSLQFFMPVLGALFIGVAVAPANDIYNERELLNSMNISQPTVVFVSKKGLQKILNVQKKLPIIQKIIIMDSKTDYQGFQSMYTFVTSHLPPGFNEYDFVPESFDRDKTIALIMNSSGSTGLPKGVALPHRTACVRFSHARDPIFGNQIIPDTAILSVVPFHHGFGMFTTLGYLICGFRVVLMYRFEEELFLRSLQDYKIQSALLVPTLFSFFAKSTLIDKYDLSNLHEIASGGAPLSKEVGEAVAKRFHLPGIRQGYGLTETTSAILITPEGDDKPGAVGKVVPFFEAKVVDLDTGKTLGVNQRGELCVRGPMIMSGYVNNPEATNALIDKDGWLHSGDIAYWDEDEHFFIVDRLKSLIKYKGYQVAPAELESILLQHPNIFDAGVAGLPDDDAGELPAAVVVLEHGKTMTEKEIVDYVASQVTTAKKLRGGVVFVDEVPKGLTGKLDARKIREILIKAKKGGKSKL

Turning to `NCCCCC(N)C(=O)O` (stereo not drawn), the Potency result in assay [1], in [2], in assay [3], in assay [4], in assay [5] and in assay [6] was “inactive” throughout. The Potency result in assay [7], in assay [8], in assay [9], in assay [10], in [11] and in assay [12] was “inactive” in each case. Moreover, the Potency result in assay [13], in assay [14], in [15], in [16], in [17] and in [18] was “inactive” in each case.

As for `CC(=O)OCC(=O)[C@@]1(O)CCC2C3C[C@H](C)C4=CC(=O)C=CC4(C)C3C(O)CC21C` (stereo partly drawn), the Potency result in [1], in assay [2], in assay [3], in assay [4], in assay [19] and in [5] was “inactive” each time. Besides, the Potency entry in assay [6], in assay [7], in assay [8], in assay [10], in [11] and in assay [12] was “inactive” throughout. In addition, the Potency result in [13], in assay [14], in assay [15], in [20], in assay [16] and in assay [17] was “inactive” throughout. For the same compound, the Potency entry in assay [18] was “inactive”.

`NC(=O)OC[C@@H]1[C@H](NC(=O)/C(=N/OCC(=O)O)c2csc(N)n2)C(=O)N1S(=O)(=O)O`: the Potency entry in [1], in assay [2], in [4], in assay [19], in assay [5] and in [6] was “inactive” throughout. The Potency entry in [7], in assay [8], in [9], in assay [10], in assay [11] and in assay [13] was “inactive” in each case. Besides, the Potency entry in assay [14], in [15], in assay [20], in [16], in assay [17] and in [18] was “inactive” throughout.

Consider `CN(C)CC/C=C1\c2ccccc2COc2ccc(CC(=O)O)cc21`, for which the Potency entry in [1], in assay [2], in [3], in [4], in [19] and in assay [5] was “inactive” in each case. Further, the Potency result in assay [6], in assay [7], in assay [9], in assay [10], in assay [11] and in assay [12] was “inactive” throughout. Besides, the Potency result in [13], in assay [14], in [15], in assay [16], in assay [17] and in [18] was “inactive” throughout.

`C[C@H]1OC(OC2C(O)[C@@H](O)C(OC3C(O)[C@@H](O)C(O)O[C@@H]3CO)O[C@@H]2CO)[C@H](O)C(O)C1N[C@H]1C=C(CO)[C@@H](O)[C@H](O)C1O` (stereo partly drawn): the Potency entry in [1], in assay [2], in assay [3], in assay [4], in assay [19] and in assay [5] was “inactive” throughout. Further, the Potency entry in assay [6], in assay [7], in assay [8], in assay [9], in assay [10] and in assay [11] was “inactive” in each case. Besides, the Potency entry in assay [12], in [13], in [14], in assay [15], in assay [16] and in assay [17] was “inactive” in each case. The Potency result in assay [18] is “inactive”.

For `COC1CC2CCC(C)[C@](O)(O2)C(=O)C(=O)N2CCCCC2C(=O)OC(C(C)CC2CCC(O)C(OC)C2)CC(=O)C(C)/C=C(/C)C(O)C(OC)C(=O)C(C)CC(C)C=CC=C/C=C\1C` (stereo partly drawn), in [1], the Potency result is “inactive”. The Potency was 6750 nM (active) in assay [2]; 6010 nM (active) in assay [3]; 4260 nM (active) in [4]; 4260 nM (active) in assay [19]; 5360 nM (active) in [5]; 5360 nM (active) in assay [6]. The Potency in [7] is 4260 nM (active); in assay [9], 1510 nM (active); in [10], 2000 nM (active); in assay [11], 1690 nM (active); in assay [12], 10000 nM (active); in assay [13], 1410 nM (active). Moreover, the Potency was 1260 nM (active) in [14]; 4470 nM (active) in assay [15]; 3790 nM (active) in assay [20]; 2240 nM (active) in assay [16]; 2240 nM (active) in assay [17]; 1410 nM (active) in assay [18].

Turning to `CC(=O)N[C@H]1[C@H](O[C@@H]2c3ccc(c(Cl)c3)Oc3cc4cc(c3O[C@@H]3O[C@H](CO)[C@@H](O)[C@H](O)C3C)Oc3ccc(cc3Cl)C[C@H]3NC(=O)[C@@H](N)c5ccc(O)c(c5)Oc5cc(O)cc(c5)[C@H](NC3=O)C(=O)N[C@H]4C(=O)N[C@H]3C(=O)N[C@@H]2C(=O)N[C@@H](C(=O)O)c2cc(O)cc(O[C@H]4O[C@H](CO)[C@@H](O)C(O)[C@@H]4O)c2-c2cc3ccc2O)O[C@H](CO)[C@@H](O)[C@@H]1O` (stereo partly drawn), the Potency entry in assay [2], in assay [3], in [4], in assay [19], in assay [5] and in assay [6] was “inactive” each time. In addition, the Potency result in assay [7], in assay [8], in assay [9], in assay [10], in assay [11] and in assay [12] was “inactive” in each case. For the same compound, the Potency result in assay [13], in assay [14], in assay [15], in assay [20], in assay [16] and in assay [18] was “inactive” throughout.

For the compound `CN[C@H](C)CCC=C(C)C`, the Potency entry in [1] was “inactive”. For the same compound, the Potency is 536 nM (active) in assay [2]; 1510 nM (active) in [3]; 478 nM (active) in [4]; 601 nM (active) in assay [19]; 1690 nM (active) in assay [5]; 757 nM (active) in assay [6]. For the same compound, the Potency was 239 nM (active) in assay [8]; 151 nM (active) in assay [9]; 224 nM (active) in assay [10]; 135 nM (active) in assay [11]; 355 nM (active) in assay [12]; 251 nM (active) in [13]. The Potency in assay [14] is 178 nM (active); in assay [15], 355 nM (active); in assay [20], 190 nM (active); in assay [16], 282 nM (active); in [17], 398 nM (active); in [18], 178 nM (active).
